PubChem BioAssay (NCATS)
Records with an inconclusive call do not appear. Entries that show only a call come without a potency. The source made the active and inactive calls. Calls come from the whole dose curve; as a rule, active = well fitted cell-killing curve with a large enough effect; inconclusive = small, poorly fitted or top-dose-only effect; inactive = flat fitted curve, though single readings scatter.

Experiment: Cell Viability - H-4-II-E (AID 543); note: nearly all actives have a fitted effect of over 35% in size
Conditions: H-4-II-E rat hepatoma viability; series mostly up to 92.2 µM
Description: NIH Chemical Genomics Center [NCGC]
NIH Molecular Libraries Screening Centers Network [MLSCN]
National Institutes of Environmental Health Sciences [NIEHS]
National Toxicology Program [NTP]
We have developed a 1536-well cell-based assay for quantitative high throughput screening (qHTS) against a number of cell lines to determine in vitro cytotoxicity of small molecules. This particular assay uses the H-4-II-E cell line which is derived from rat hepatoma.
NCGC Assay Protocol Summary:
The CellTiter-Glo luminescent cell viability assay (Promega) is a homogeneous method to measure the number of viable cells in culture. The end point readout of this assay is based on quantitation of intracellular ATP, an indicator of metabolic activity, using the luciferase reaction. Luciferase catalyzes the oxidation of beetle Luciferin to oxyluciferin and light in the presence of ATP. The luminescent signal is proportional to amount of ATP present.
Using the CellTiter-Glo luminescent cell viability assay, the amount of cellular ATP was measured in the H-4-II-E cell line with complete culture medium following compound treatment for 40 hours. The assay was performed in opaque white Kalypsys 1536-well plates. In the screen, tamoxifen and doxorubicin were used as positive controls. Library compounds were measured for their ability to cause acute toxicity in the cell line, as reflected by a decrease in intracellular ATP levels, in a concentration-dependent manner. […] AC50 values were determined from concentration-response data modeled with the standard Hill equation.
qHTS protocol fo CellTiter Glo H-4-II-E cellular assay
[Step] [Parameter] [Value] [Description]
1. Reagent; 5 uL; 1500 H-4-II-E cells/well
2. Time; 5 hr; 37 °C incubation
4. Controls; 23 nL; Tamoxifen 0.34 uM to 100 uM & Doxorubicin 0.02 nM to 100 uM
5. Time; 40 hr; 37 °C incubation
6. Reagent; 5 uL; CellTiter Glo reagent
7. Time; 20 min; Room Temperature
8. Detection; Luminescence; Viewlux plate reader
Keywords: cell viability, cytotoxicity, H-4-II-E cell line, luminescence, NTPHTS, NTPHTS_NCGC, NIEHS, EPA, DSSTox, MLSMR, MLSCN, NIH Roadmap, qHTS, NCGC

Compound | Potency
COc1ccc(N)cc1 | inactive
ClC(Cl)=C(Cl)Cl | inactive
c1nc[nH]n1 | inactive
CCCCCCCCCc1ccc(O)cc1 | inactive
COC(=O)NC(=S)Nc1ccccc1NC(=S)NC(=O)OC | inactive
CCOP(=S)(OCC)SCSC(C)(C)C | inactive
Clc1cc(Cl)c(-c2cc(Cl)c(Cl)cc2Cl)cc1Cl | inactive
Clc1nc(Cl)nc(Cl)n1 | inactive
S=C=Nc1cccc2ccccc12 | inactive
O=[N+]([O-])c1cccc2ccccc12 | inactive
C1CCC2CCCCC2C1 (stereo not given) | inactive
COC1=CC(=O)OC(CCc2ccccc2)C1 (stereo not given) | inactive
ClC1=C(Cl)C2(Cl)C3C(Cl)C=CC3C1(Cl)C2(Cl)Cl (stereo not given) | inactive
C=CCOC(C)=O | inactive
[O-][Br+2]([O-])O | inactive
COc1ccc(C=O)cc1OC | inactive
CCSC(=O)Cl | inactive
O=C=NC1CCCCC1 | inactive
C[N+](C)(C)Cc1ccccc1 | inactive
C/C=C/c1ccc2c(c1)OCO2 | inactive

Compound | Potency
CC(C)(C)OOC(C)(C)C | inactive
CC(Cl)Cl | inactive
C=CCc1ccc2c(c1)OCO2 | inactive
C=CCc1ccc(OC)cc1 | inactive
ClC(Cl)(Cl)c1ccccc1 | inactive
CCCCOCCOP(=O)(OCCOCCCC)OCCOCCCC | inactive
CC(=O)[O-].CC(=O)[O-].O.O.O.[Pb+2] | inactive
CCCC(=O)Cl | inactive
CCCCOC(=O)c1ccccc1C(=O)OCCCC | inactive
CCCOC(=O)c1ccccc1C(=O)OCCC | inactive
ClC1=C(Cl)C2(Cl)C3C4CC(C5OC45)C3C1(Cl)C2(Cl)Cl (stereo not given) | inactive
Brc1ccccc1 | inactive
C=CCOC(=O)c1ccccc1N | inactive
NC(=S)Nc1ccccc1 | inactive
Nc1ccccc1Cl | inactive
BrCCBr | inactive
Cc1cccc(C#N)c1 | inactive
Brc1ccc(Oc2cc(Br)c(Br)cc2Br)c(Br)c1 | inactive
CCOc1ccc(N)cc1 | inactive
Oc1ccc(Cl)cc1Cl | inactive
